The text below walks through data of PubChem BioAssay.

“And” between values parts separate entries of the source, which are not always exact repeats. Equal values may be shown once. Records with an inconclusive call do not appear. The source made the active and inactive calls.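 The calls were made as follows, unless noted: active = compounds whose cell count with miR-34 switched on is under 0.7 times the count with it off; inactive = the rest.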

Assay [1] in a line: compounds altering viability of human ES cells (AID 493140; call rule not given here;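 also: cells exposed to compounds for four days before counting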). The following applies: human embryonic stem cell survival screen; stronger effect = higher value.
The nature of assay [2]: P. berghei load reduction in hepatocytes – cell-based, HepG2, luciferase luminescence, HepG2 viability, primary screen (AID 624349; in the data active = parasite load remaining mostly below about 12%, no sharp cut-off; inactive = mostly above about 10%;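 also: 100% = mean of DMSO negative control wells on the same plate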). The following applies: P. berghei liver stage in HepG2, luciferase luminescence, concentration not given here; parasite load remaining: stronger effect = lower value; viability: measured here: HepG2 viability without parasites.
A short description of assay [3]: Wnt pathway potentiators raising nuclear beta-catenin – imaging, WNT3A-conditioned medium, mouse C2C12, NPC library, primary screen (AID 1117326; in the data active = nuclear beta-catenin stimulation mostly above about 4.2%, no sharp cut-off; inactive = mostly below about 10%). The following applies: stronger effect = higher value.
Assay [4] is described as follows: stimulators of insulin release from INS-1E, primary screen, cell-based, 5 mM glucose, NPC library (AID 1117329;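 active = compound raises insulin release from rat beta cells at 5 mM glucose, no numeric limit stated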). The following applies: rat INS-1E insulin secretion, at 10 µM, stronger effect = higher value.
The nature of assay [5]: growth inhibition of GSK3B-pretreated HCT116 cells – cell-based, CellTiter-Glo, 0.2 to 20 µM (AID 1117336;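 active = compounds lowering colon cancer cell viability after pretreatment blocking the GSK3B kinase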). The following applies: HCT116 viability after GSK3B inhibitor, at 20 µM, stronger effect = higher value. (In general: In ATP-based viability assays light output follows the ATP content of the culture.)
A short description of assay [6]: inhibition of endothelial tube formation, primary screen, imaging, VEGF stimulated, CD31 staining, tube area, NPC library (AID 1117340;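 active = compound that reduces growth-factor-driven endothelial tube area in a mixed cell culture, no cutoff stated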). The following applies: VEGF-stimulated ADSC/ECFC co-culture, at 10 µM, stronger effect = higher value.
Assay [7] is described as follows: GLP1 release stimulators, primary, NCI-H716, NPC library (AID 1117341;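 active = compound raises GLP1 secretion from the human gut endocrine cells, with no numeric limit stated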). The following applies: NCI-H716 cells, at 10 µM, stronger effect = higher value.
Assay [8] can be described thus: HCT116 colon cancer cell growth inhibition, primary screen, CellTiter-Glo luminescence, NPC library (AID 1117342;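 active = compounds that lower survival of HCT116 colon cancer cells in the luminescence readout, no numeric limit stated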). The following applies: at 20 µM (top of the series).
Assay [9] can be described thus: reduced SW480 viability measured with CellTiter-Glo, NPC library, primary (AID 1117343;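 active = compounds that lower viability of the colon cancer cells in the luminescence readout, with no numeric limit stated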). The following applies: CellTiter-Glo luminescence; at 20 µM (top of the series) unless noted.
A short description of assay [10]: NPC library primary testing for decreased DLD-1 cell viability via CellTiter-Glo (AID 1117346;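 active = compounds that lower survival of DLD-1 colon cancer cells in the luminescence readout, no cutoff given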). The following applies: DLD-1 viability, CellTiter-Glo luminescence; at 20 µM (top of the series).
A short description of assay [11]: viability loss with induced miR-34 in A549 – imaging, A549 dox-inducible miR-34, nuclei and caspase counts, primary screen (AID 1347080). The following applies: A549 miR-34 inducible, Hoechst nuclei count, 48 h.
A short description of assay [12]: MELAS cybrid and Rieske KO viability enhancers – cell-based, MELAS cybrids, Rieske KO mouse fibroblasts, CellTiter-Glo, primary screen (AID 1508586;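 active = mean z-score across replicates of 1.96 or higher in either the MELAS or the Rieske mutant cell line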;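 also: z relative to plate mean and SD of compound and empty wells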). The following applies: low glucose.
Assay [13] has as its target ATP-dependent translocase ABCB1 (Homo sapiens) (UniProt P08183). Put plainly: P-glycoprotein substrate transport blockade – cell-based (AID 377; in the data active = fluorescence slope change above about 50%). The following applies: MDR1-expressing cells, fluorescent substrate accumulation slope; stronger effect = higher value; concentration not given here.
Setting [14] is: stronger effect = lower value, cell number ratio, induced over uninduced.
Setting [15] is: measured here: relative caspase fold change +Dox/-Dox.
Setting [16] is: measured here: total cells with miR-34 induction, stronger effect = lower value.
[17] abbreviates: measured here: total cells without miR-34 induction.
Where [18] appears, read: MELAS cybrid survival, CellTiter-Glo 48 h, stronger effect = higher value.
[19] abbreviates: Rieske KO mouse fibroblast survival, CellTiter-Glo 72 h.

ATP-dependent translocase ABCB1 (Homo sapiens), sequence (P08183 whole entry, looked up): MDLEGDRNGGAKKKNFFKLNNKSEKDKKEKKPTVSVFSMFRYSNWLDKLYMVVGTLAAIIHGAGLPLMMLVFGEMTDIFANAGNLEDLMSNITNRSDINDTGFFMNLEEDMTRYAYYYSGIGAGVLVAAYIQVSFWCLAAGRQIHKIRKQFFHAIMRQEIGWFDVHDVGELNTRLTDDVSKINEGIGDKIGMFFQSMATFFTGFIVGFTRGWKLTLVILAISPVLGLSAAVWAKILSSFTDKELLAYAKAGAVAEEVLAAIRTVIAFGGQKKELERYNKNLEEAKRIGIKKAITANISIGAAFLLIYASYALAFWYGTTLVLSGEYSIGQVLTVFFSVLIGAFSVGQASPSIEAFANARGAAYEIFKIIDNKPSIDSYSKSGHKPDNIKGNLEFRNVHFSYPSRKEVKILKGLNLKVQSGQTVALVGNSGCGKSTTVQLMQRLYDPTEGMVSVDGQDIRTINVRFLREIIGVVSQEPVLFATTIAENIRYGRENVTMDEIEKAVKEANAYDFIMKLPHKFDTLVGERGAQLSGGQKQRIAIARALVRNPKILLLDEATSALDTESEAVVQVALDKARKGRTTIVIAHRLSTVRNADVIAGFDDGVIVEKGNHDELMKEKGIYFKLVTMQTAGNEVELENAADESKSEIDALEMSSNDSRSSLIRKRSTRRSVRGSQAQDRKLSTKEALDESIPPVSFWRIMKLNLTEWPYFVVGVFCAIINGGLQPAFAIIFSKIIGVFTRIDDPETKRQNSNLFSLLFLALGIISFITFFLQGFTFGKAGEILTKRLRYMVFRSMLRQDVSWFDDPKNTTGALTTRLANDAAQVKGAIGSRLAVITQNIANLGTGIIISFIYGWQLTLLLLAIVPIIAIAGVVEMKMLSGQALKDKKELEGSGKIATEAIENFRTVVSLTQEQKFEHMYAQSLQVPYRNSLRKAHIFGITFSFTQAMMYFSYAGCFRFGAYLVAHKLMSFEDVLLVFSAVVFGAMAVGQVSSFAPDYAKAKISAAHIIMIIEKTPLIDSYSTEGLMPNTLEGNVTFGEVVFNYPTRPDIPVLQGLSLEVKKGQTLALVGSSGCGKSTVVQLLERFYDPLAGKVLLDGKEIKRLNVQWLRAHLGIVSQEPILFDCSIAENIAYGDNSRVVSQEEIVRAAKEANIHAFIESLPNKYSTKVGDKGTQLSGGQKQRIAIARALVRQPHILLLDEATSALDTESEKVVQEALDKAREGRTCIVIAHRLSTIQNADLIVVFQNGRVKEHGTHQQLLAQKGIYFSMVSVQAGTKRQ

For `CC(C)(C)C(=O)OCOC(=O)[C@@H]1N2C(=O)[C@@H](NC(=O)[C@H](N)c3ccccc3)[C@H]2SC1(C)C`, in [1], the survival is 8.83 (inactive). Moreover, the parasite load remaining in [2] was 105% (inactive). In assay [2], the viability was determined as 75%. Further, the nuclear beta-catenin stimulation is -2.4% (inactive) in [3] (at 10 µM) and -1.3% in assay [3] (stimulation, at 2 µM). Moreover, the insulin secretion stimulation in [4] is 2.2% (inactive). Also, in assay [5], the viability decrease was -4.7% (inactive). For the same compound, in assay [6], the tube area decrease is -15.2% (inactive). For the same compound, in [7], the GLP1 secretion stimulation was 2.6% (inactive). In addition, in assay [8], the inhibition of viability is -17.9% (inactive). Besides, the viability decrease (inhibition) in [9] is 5.3% (inactive); in assay [10], -16.8% (inactive). Also, the fold change is 0.926 (inactive) in assay [11] (setting [14]) and 0.701 in assay [11] (setting [15]). For the same compound, the values for the cell count in assay [11] (setting [16]) and in [11] (setting [17]) were 9310 and 10100, respectively. Also, the z-score is -1.1 (inactive) in assay [12] (setting [18]) and -0.251 in [12] (setting [19]).

With `CCOC(=O)Nc1ccc2c(c1)N(C(=O)CCN1CCOCC1)c1ccccc1S2`, in assay [1], the survival is 4.83 (inactive). The parasite load remaining in assay [2] was 99.9% (inactive). Besides, the viability in assay [2] worked out at 97.4%. Further, the nuclear beta-catenin stimulation was -0.6% (inactive) in [3] (at 10 µM) and 1.1% in assay [3] (stimulation, at 2 µM). Moreover, in assay [4], the insulin secretion stimulation was 1.7% (inactive). In addition, the viability decrease in [5] is -14.2% (inactive). Further, the tube area decrease in assay [6] was 4% (inactive). Also, in [7], the GLP1 secretion stimulation is -2.4% (inactive). Further, in [8], the inhibition of viability was 15.2% (inactive). In addition, the values for the viability decrease (inhibition) in assay [9] and in assay [10] were 17.8% (inactive) and -16.3% (inactive), respectively. Also, the fold change is 0.922 (inactive) in assay [11] (setting [14]) and 1.07 in assay [11] (setting [15]). For the same compound, the figures for the cell count in [11] (setting [16]) and in assay [11] (setting [17]) were 8790 and 9540, respectively. Further, the z-score in [12] (setting [18]) was 0.935 (inactive); in assay [12] (setting [19]), 0.145.

On to `C[N+]1(C)CCC(=C(c2ccccc2)c2ccccc2)CC1`, for which the survival in assay [1] was 14.4 (inactive). Besides, the parasite load remaining in [2] was 49.5% (inactive) and 80.3% (inactive). In assay [2], the viability is 48.7% and 94.9%. Besides, the nuclear beta-catenin stimulation in [3] (at 10 µM) is 1.1% (inactive); in assay [3] (stimulation, at 2 µM), -1.3%. Moreover, in [4], the insulin secretion stimulation was 3.5% (inactive). For the same compound, the viability decrease in assay [5] was -7.5% (inactive). For the same compound, in [6], the tube area decrease is 23.2% (inactive). In assay [7], the GLP1 secretion stimulation is 0% (inactive). Further, in [8], the inhibition of viability was 7.97% (inactive). For the same compound, the viability decrease (inhibition) in assay [9] was 40.8% (inactive); in [10], -3.1% (inactive). Further, the fold change in [11] (setting [14]) was 0.907 (inactive) and 1.1 (inactive); in assay [11] (setting [15]), 0.619 and 0.415. Further, the cell count in assay [11] (setting [16]) was 8340 and 8800; in assay [11] (setting [17]), 9190 and 7990. Also, the z-score in assay [12] (setting [18]) was -0.294 (inactive) and -0.951 (inactive); in assay [12] (setting [19]), -0.199 and -0.0737.

`COCC(=O)Nc1c(I)c(C(=O)NCC(O)CO)c(I)c(C(=O)N(C)CC(O)CO)c1I` (stereo unspecified): in assay [1], the survival was 1.33 (inactive). In addition, in assay [2], the parasite load remaining is 103% (inactive). Moreover, the viability in [2] came to 104%. Moreover, the nuclear beta-catenin stimulation in assay [3] (at 10 µM) was 3% (inactive); in [3] (stimulation, at 2 µM), 2.8%. Also, the insulin secretion stimulation in assay [4] is 3.5% (inactive). For the same compound, the viability decrease in assay [5] is -12.6% (inactive). Besides, in assay [6], the tube area decrease was -13.9% (inactive). Further, the GLP1 secretion stimulation in [7] was -1.2% (inactive). Further, the inhibition of viability in assay [8] is -4.47% (inactive). The viability decrease (inhibition) is -13% (inactive) in [9] and -7.9% (inactive) in [10]. Besides, the results for the fold change in [11] (setting [14]) and in [11] (setting [15]) were 0.856 (inactive) and 1.69, respectively. Besides, the cell count turned out to be 8610 in [11] (setting [16]) and 10100 in assay [11] (setting [17]). Besides, the results for the z-score in [12] (setting [18]) and in assay [12] (setting [19]) were -0.386 (inactive) and -1.03, respectively.

Turning to `OC(CCCN1CCCCC1)(c1ccccc1)c1ccccc1`, the fluorescence slope change in assay [13] was 71.6% (active). Further, the survival in assay [1] is 12.2 (inactive). Moreover, the parasite load remaining in assay [2] was 29.2% (inactive) and 89.1% (inactive). For the same compound, the viability in [2] was 45.7% and 89.8%. Further, the nuclear beta-catenin stimulation was -0.9% (inactive) in assay [3] (at 10 µM) and -0.2% in assay [3] (stimulation, at 2 µM). Also, the insulin secretion stimulation in [4] is 22% (active). Further, the viability decrease in assay [5] was -9.5% (inactive). The tube area decrease in assay [6] is 3.9% (inactive). Further, the GLP1 secretion stimulation in [7] is -3.3% (inactive). For the same compound, the inhibition of viability in assay [8] is 6.1% (inactive). The viability decrease (inhibition) is 12% (inactive) in assay [9] and -3.8% (inactive) in assay [10]. Also, the fold change was 0.908 (inactive) and 0.916 (inactive) in [11] (setting [14]); 1.32 and 0.648 in [11] (setting [15]). The cell count in assay [11] (setting [16]) is 8770 and 8200; in assay [11] (setting [17]), 9660 and 8950. The z-score in assay [12] (setting [18]) was -0.227 (inactive) and -0.211 (inactive); in assay [12] (setting [19]), -0.167 and -0.027.

In general, viability refers to a read-out of living cells in per cent, often relative to untreated cells.
